Measured values from PubChem BioAssay (EPA / NIEHS).
The source made the active and inactive calls. How the source made its calls: active means hit-call score of the fitted dose curve at least 0.9, where 1 is the maximum; inactive means score below 0.9.

Key:
Settings in all cases: mRNA level, 48 h; actives raise or lower the signal
[1] = read-out: CYP2E1 (gene 1571); assay: LTEA_HepaRG_CYP2E1: Life Technologies and Expression Analysis (LTEA) Assay for CYP2E1 using HepaRG (AID 2283485)
How it was run: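 Differentiated HepaRG cells were treated in duplicate for 48 h with chemicals in 0.5% DMSO, from 100 uM downward in half-log dilutions. RNA was then analysed by qRT-PCR for CYP2E1 induction or loss.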

[2] = read-out: CYP4A11 (gene 1579); assay: LTEA_HepaRG_CYP4A11: Life Technologies and Expression Analysis (LTEA) Assay for CYP4A11 using HepaRG (AID 2283486)
How it was run: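 CYP4A11 transcript levels were quantified by TaqMan qRT-PCR after HepaRG human liver cells were treated for 48 hours with test chemicals (top 100 uM, half-log dilutions, 0.5% DMSO). Gain or loss of signal was fitted relative to DMSO.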

[3] = read-out: DNA damage-inducible transcript 3 (DDIT3), DDIT3 (gene 1649); assay: LTEA_HepaRG_DDIT3: Life Technologies and Expression Analysis (LTEA) Assay for DNA damage-inducible transcript 3 (DDIT3) using HepaRG (AID 2283488)
How it was run: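 Changes in DDIT3 transcript, in either direction relative to 0.5% DMSO vehicle, were quantified by TaqMan qRT-PCR after 48 h chemical exposure of HepaRG cells at 8 concentrations, maximum 100 uM.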

[4] = read-out: Pro-epidermal growth factor (Homo sapiens) (UniProt P01133); assay: LTEA_HepaRG_EGF: Life Technologies and Expression Analysis (LTEA) Assay for Epidermal growth factor (EGF) using HepaRG (AID 2283489)
How it was run: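 qRT-PCR readout of EGF transcript after 48 h chemical exposure of HepaRG cells; eight concentrations from 100 uM down in half-log steps, duplicate wells, 0.5% DMSO vehicle. Bidirectional curve fitting against DMSO baseline.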

[5] = read-out: Early growth response protein 1 (EGR1) transcription factor, EGR1 (gene 1958); assay: LTEA_HepaRG_EGR1: Life Technologies and Expression Analysis (LTEA) Assay for Early growth response protein 1 (EGR1) transcription factor using HepaRG (AID 2283490)
How it was run: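 Differentiated human HepaRG cells in serum-free induction medium were exposed in duplicate for 48 h to eight concentrations (top 100 uM, half-log steps) in 0.5% DMSO. EGR1 mRNA was quantified by qRT-PCR, normalized to ACTB, GAPDH and POLR2A, and fitted bidirectionally versus DMSO.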

[6] = read-out: Ezrin (EZR), EZR (gene 7430); assay: LTEA_HepaRG_EZR: Life Technologies and Expression Analysis (LTEA) Assay for Ezrin (EZR) using HepaRG (AID 2283491)
How it was run: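 EZR transcript levels came from Fluidigm qRT-PCR and were normalized to three housekeeping genes after 48 h chemical exposure of HepaRG cells. Dosing used an 8-point half-log series with a 100 uM top concentration in 0.5% DMSO, tested in duplicate; both directions were fitted versus vehicle.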

[7] = read-out: CYP3A5 (gene 1577); assay: LTEA_HepaRG_CYP3A5: Life Technologies and Expression Analysis (LTEA) Assay for CYP3A5 using HepaRG (AID 2283493)
How it was run: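 mRNA induction or loss of CYP3A5 assessed in HepaRG after 48 h dosing, 100 uM top concentration, duplicate wells; TaqMan qRT-PCR with ACTB, GAPDH, POLR2A normalization; 0.5% DMSO as negative control.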

[8] = read-out: Fatty Acid-Binding Protein 1 (FABP1), FABP1 (gene 2168); assay: LTEA_HepaRG_FABP1: Life Technologies and Expression Analysis (LTEA) Assay for Fatty Acid-Binding Protein 1 (FABP1) using HepaRG (AID 2283494)
How it was run: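 Differentiated human HepaRG cells were exposed in duplicate for 48 h in serum-free induction medium to 8-point half-log concentration series topping at 100 uM in 0.5% DMSO. FABP1 mRNA measured by TaqMan qRT-PCR, normalized to ACTB/GAPDH/POLR2A; bidirectional fit versus DMSO.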

[9] = read-out: Cytochrome P450 4A22 (Homo sapiens) (UniProt Q5TCH4); assay: LTEA_HepaRG_CYP4A22: Life Technologies and Expression Analysis (LTEA) Assay for Cytochrome P450 4A22 (CYP4A22) using HepaRG (AID 2283495)
How it was run: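 HepaRG, 48 h post-plating -> serum-free induction medium; dosed 48 h, duplicate, 8 conc. (100 uM top, half-log), 0.5% DMSO. Readout: CYP4A22 mRNA by qRT-PCR, ACTB/GAPDH/POLR2A normalization; gain/loss fit relative to DMSO.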

[10] = read-out: Cytochrome P450 7A1 (Homo sapiens) (UniProt P22680); assay: LTEA_HepaRG_CYP7A1: Life Technologies and Expression Analysis (LTEA) Assay for Cytochrome P450 7A1 (CYP7A1) using HepaRG (AID 2283496)
How it was run: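 Gene expression endpoint in human HepaRG liver cells treated for 48 h with test chemicals (up to 100 uM, 0.5% DMSO). Values come from bidirectional concentration-response fitting versus DMSO.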

[11] = read-out: Glutathione S-Transferase (GSTA2), GSTA2 (gene 2939); assay: LTEA_HepaRG_GSTA2: Life Technologies and Expression Analysis (LTEA) Assay for Glutathione S-Transferase (GSTA2) using HepaRG (AID 2283497)
How it was run: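 Human HepaRG cells, plated 48 h, then exposed in serum-free induction medium for 48 h to eight half-log concentrations up to 100 uM in 0.5% DMSO, duplicate. GSTA2 mRNA by qRT-PCR, normalized to ACTB/GAPDH/POLR2A; bidirectional fit versus DMSO.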

[12] = read-out: Glutamate-cysteine ligase catalytic (GCLC), GCLC (gene 2729); assay: LTEA_HepaRG_GCLC: Life Technologies and Expression Analysis (LTEA) Assay for Glutamate-cysteine ligase catalytic (GCLC) using HepaRG (AID 2283498)
How it was run: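 Differentiated human HepaRG cells, plated 48 h then switched to serum-free induction medium, were exposed in duplicate for 48 h to 8 half-log concentrations topping at 100 uM in 0.5% DMSO. GCLC mRNA was quantified by qRT-PCR against ACTB, GAPDH and POLR2A.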

[13] = read-out: growth arrest and DNA damage 45 (GADD45G), GADD45G (gene 10912); assay: LTEA_HepaRG_GADD45G: Life Technologies and Expression Analysis (LTEA) Assay for growth arrest and DNA damage 45 (GADD45G) using HepaRG (AID 2283499)
How it was run: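 HepaRG, 48 h exposure, top 100 uM, half-log 8-point series, 0.5% DMSO vehicle, duplicates. Readout: GADD45G transcript by qRT-PCR (Fluidigm array), housekeeping-normalised (ACTB/GAPDH/POLR2A). Bidirectional curve fit vs DMSO baseline.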

[14] = read-out: Glutamate-cysteine ligase regulatory (GCLM), GCLM (gene 2730); assay: LTEA_HepaRG_GCLM: Life Technologies and Expression Analysis (LTEA) Assay for Glutamate-cysteine ligase regulatory (GCLM) using HepaRG (AID 2283500)
How it was run: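 Human liver HepaRG cultures receive test chemicals for 48 hours at up to 100 uM in 0.5% DMSO. GCLM expression is measured by qRT-PCR and analysed for increases or decreases against vehicle.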

[15] = read-out: Heat shock 70 kDa protein 1 (HSPA1A), gene 3303; assay: LTEA_HepaRG_HSPA1A: Life Technologies and Expression Analysis (LTEA) Assay for Heat shock 70 kDa protein 1 (HSPA1A) using HepaRG (AID 2283502)
How it was run: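 HSPA1A induction in human HepaRG liver cells is measured after 48 h of chemical treatment (100 uM maximum, 0.5% DMSO vehicle). Expression comes from qRT-PCR normalized to endogenous controls.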

[16] = read-out: Hypoxia-inducible factor 1-alpha (Homo sapiens) (UniProt Q16665); assay: LTEA_HepaRG_HIF1A: Life Technologies and Expression Analysis (LTEA) Assay for Hypoxia-inducible factor 1 (HIF1A) Trancription factor using HepaRG (AID 2283503)
How it was run: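 HepaRG, 48 h exposure, 8-pt half-log series from 100 uM, 0.5% DMSO vehicle, duplicates. Readout: HIF1A transcript by qRT-PCR (Fluidigm array), housekeeping-normalised. Bidirectional curve fit vs DMSO baseline.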

[17] = read-out: 3-Hydroxy-3-Methylglutaryl-CoA Synthase 2 (HMGCS2), HMGCS2 (gene 3158); assay: LTEA_HepaRG_HMGCS2: Life Technologies and Expression Analysis (LTEA) Assay for 3-Hydroxy-3-Methylglutaryl-CoA Synthase 2 (HMGCS2) using HepaRG (AID 2283504)
How it was run: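 qRT-PCR read-out of HMGCS2 transcript, normalised to three housekeeping genes, in HepaRG cells after 48 h chemical exposure. Eight-point curves from 100 uM, half-log dilutions, 0.5% DMSO vehicle; gain or loss fitted relative to DMSO baseline.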

[18] = read-out: Cytochrome P450 3A4 (Homo sapiens) (UniProt P08684); assay: LTEA_HepaRG_CYP3A4: Life Technologies and Expression Analysis (LTEA) Assay for CYP3A4 using HepaRG (AID 2283487)
How it was run: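 Differentiated HepaRG cells, plated 48 h, then dosed 48 h in serum-free induction medium with 0.5% DMSO, 8 half-log concentrations up to 100 uM, duplicate. CYP3A4 mRNA by qRT-PCR, normalized to ACTB/GAPDH/POLR2A; bidirectional fit versus DMSO.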

[19] = read-out: Cytochrome P450 3A7 (Homo sapiens) (UniProt P24462); assay: LTEA_HepaRG_CYP3A7: Life Technologies and Expression Analysis (LTEA) Assay for CYP3A7 using HepaRG (AID 2283492)
How it was run: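 CYP3A7 transcript levels were read by TaqMan qRT-PCR on Fluidigm arrays after 48 h chemical exposure of human HepaRG cells, with housekeeping-gene normalisation. Eight half-log concentrations up to 100 uM in 0.5% DMSO were tested in duplicate.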

Measured: AC50

Chain of Cytochrome P450 3A4 (Homo sapiens) (P08684 whole entry, looked up): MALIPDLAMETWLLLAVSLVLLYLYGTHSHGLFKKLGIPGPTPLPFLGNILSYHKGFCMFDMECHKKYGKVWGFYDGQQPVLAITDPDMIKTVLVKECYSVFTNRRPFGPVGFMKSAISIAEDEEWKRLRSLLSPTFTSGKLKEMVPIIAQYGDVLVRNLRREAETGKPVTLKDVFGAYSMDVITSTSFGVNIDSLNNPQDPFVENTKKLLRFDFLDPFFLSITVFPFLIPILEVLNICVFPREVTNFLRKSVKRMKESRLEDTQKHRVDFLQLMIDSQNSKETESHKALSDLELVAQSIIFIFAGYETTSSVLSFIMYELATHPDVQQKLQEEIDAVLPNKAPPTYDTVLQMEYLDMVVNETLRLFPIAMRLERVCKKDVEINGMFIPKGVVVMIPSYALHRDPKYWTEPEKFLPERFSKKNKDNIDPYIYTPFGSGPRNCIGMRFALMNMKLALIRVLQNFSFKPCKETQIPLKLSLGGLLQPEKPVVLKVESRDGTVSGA
Chain of Hypoxia-inducible factor 1-alpha (Homo sapiens) (Q16665 whole entry, looked up): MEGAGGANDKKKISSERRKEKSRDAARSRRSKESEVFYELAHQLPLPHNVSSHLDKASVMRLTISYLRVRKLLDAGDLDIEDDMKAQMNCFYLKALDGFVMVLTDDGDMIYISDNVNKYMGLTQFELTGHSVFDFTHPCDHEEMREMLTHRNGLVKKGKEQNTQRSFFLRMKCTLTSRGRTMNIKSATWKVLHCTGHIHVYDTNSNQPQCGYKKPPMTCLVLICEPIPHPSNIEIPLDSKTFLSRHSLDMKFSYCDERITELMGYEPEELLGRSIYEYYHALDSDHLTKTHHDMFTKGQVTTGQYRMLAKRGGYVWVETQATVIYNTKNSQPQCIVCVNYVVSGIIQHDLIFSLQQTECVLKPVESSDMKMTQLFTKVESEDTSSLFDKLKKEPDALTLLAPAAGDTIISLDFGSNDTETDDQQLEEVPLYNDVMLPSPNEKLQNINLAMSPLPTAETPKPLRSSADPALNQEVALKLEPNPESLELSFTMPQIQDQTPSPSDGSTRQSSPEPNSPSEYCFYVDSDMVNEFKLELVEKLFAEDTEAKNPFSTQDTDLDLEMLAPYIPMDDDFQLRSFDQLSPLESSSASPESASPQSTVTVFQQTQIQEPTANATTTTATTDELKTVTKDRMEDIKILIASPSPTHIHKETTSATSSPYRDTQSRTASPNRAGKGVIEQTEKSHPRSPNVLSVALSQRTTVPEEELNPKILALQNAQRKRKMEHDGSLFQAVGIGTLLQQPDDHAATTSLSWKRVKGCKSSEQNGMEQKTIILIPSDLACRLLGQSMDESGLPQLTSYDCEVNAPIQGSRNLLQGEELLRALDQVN
Chain of Cytochrome P450 3A7 (Homo sapiens) (P24462 whole entry, looked up): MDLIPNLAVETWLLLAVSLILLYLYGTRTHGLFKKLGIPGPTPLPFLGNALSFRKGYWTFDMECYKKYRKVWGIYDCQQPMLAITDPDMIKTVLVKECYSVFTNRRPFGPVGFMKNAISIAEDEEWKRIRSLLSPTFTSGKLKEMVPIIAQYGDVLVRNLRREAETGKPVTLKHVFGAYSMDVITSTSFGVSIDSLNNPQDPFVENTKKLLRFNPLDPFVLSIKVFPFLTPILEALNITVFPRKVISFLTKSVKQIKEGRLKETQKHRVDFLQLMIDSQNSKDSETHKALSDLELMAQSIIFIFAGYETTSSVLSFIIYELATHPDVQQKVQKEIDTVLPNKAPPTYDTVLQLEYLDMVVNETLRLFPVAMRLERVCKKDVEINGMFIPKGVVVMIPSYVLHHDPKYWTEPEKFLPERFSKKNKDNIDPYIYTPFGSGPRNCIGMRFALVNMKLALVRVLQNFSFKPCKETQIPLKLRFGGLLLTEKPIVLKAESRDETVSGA

c1ccc(C(O[C@@H]2CCCN(CCc3ccc4c(c3)OCO4)C2)c2ccccc2)cc1
active: [1] 50 µM | [2] 59.7 µM | [3] 63.6 µM | [5] 84.1 µM | [7] 81.9 µM | [8] 79.1 µM | [9] 6.12 µM | [10] 83.6 µM | [11] 79.1 µM | [13] 75.3 µM | [15] 80.4 µM | [16] 78.3 µM | [17] 80.8 µM
inactive: [4] | [6] | [12] | [14]

CCc1cccc(CC)c1N
not listed: [14]
inactive: all other assays above

CCCc1ccccc1
not listed: [14]
inactive: all other assays above

CC(=O)c1ccccc1
not listed: [14]
inactive: all other assays above

Cc1nccn1-c1ccc(Sc2cccc(C3(C(N)=O)CCOCC3)c2)cc1
inactive: [6] | [12] | [15] | [16]
active: [1] 6.52 µM | [2] 4.94 µM | [18] 13.4 µM | [3] 4.47 µM | [4] 32.8 µM | [5] 21.9 µM | [19] 10.4 µM | [7] 19.5 µM | [8] 11.6 µM | [9] 6.16 µM | [10] 15.1 µM | [11] 10.7 µM | [13] 4.69 µM | [17] 11 µM

Nc1ccn([C@@H]2O[C@H](CO)[C@@H](O)[C@@H]2O)c(=O)n1
not listed: [14]
inactive: all other assays above

O=C(O)c1cccc(C(=O)O)c1
not listed: [8] | [14]
inactive: all other assays above

NC(=O)N1c2ccccc2C=Cc2ccccc21
active: [1] 41.8 µM
not listed: [14] | [18] | [19]
inactive: all other assays above
